Screens from PubChem.
RBX1-CUL1 inh: inhibitors of human ROC1-CUL1 ubiquitin ligase activity | E3 ubiquitin-protein ligase RBX1 (Homo sapiens) + Cullin-1 (Homo sapiens), P62877+Q13616 | in vitro K48 di-Ub FRET, acceptor:donor ratio, 45 min | inhibition, % at 10 µM | hit rate 0.6% among 140,000 | AID 1347404, 2020; in the data active = inhibition above about 25%
Target sequence (P62877 whole entry, looked up): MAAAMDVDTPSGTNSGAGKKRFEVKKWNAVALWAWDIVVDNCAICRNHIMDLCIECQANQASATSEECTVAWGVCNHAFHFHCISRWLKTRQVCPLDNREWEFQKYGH
Target sequence (Q13616 whole entry, looked up): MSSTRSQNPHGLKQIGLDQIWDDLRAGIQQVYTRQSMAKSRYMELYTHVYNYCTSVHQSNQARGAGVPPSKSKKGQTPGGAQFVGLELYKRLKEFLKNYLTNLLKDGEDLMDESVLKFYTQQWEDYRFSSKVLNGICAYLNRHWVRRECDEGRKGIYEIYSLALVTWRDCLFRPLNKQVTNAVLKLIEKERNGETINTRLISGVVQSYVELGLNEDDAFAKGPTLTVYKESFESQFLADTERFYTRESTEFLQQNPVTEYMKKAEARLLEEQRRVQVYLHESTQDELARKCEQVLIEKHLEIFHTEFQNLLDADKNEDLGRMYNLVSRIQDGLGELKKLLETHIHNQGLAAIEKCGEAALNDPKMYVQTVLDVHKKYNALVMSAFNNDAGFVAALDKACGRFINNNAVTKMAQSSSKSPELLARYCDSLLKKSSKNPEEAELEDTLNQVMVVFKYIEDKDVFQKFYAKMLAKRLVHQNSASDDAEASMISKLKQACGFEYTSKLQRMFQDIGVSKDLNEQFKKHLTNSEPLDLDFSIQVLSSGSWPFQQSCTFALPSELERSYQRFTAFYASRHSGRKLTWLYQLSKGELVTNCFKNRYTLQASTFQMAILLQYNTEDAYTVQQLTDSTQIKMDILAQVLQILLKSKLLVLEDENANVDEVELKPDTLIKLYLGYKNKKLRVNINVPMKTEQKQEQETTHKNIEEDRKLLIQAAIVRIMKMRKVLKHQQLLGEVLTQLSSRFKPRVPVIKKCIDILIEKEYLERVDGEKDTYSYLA
Numbers without * were called inactive. Many of the other results were omitted from the sample, so hits are more common in it than they were.

SMILES	RBX1-CUL1 inh
COC(=O)C(CCSC)NC(=O)c1cn(CCN2CCCCC2)nn1 (stereo unspecified)	4
Clc1ccc2c(c1)C(c1ccccc1Cl)=NCc1nnc(CN3CCN(CCOc4ccccc4)CC3)n1-2	6
COc1ccc(/C=C2/C(=O)N(Cc3ccco3)C(=O)N(C(C)C)C2=O)cc1	103*
Cc1cccc(N2C(=O)/C(=C/c3cc(C)n(-c4ccc(C(=O)O)c(Cl)c4)c3C)C(=O)NC2=S)c1C	13
CCC1(c2ccccc2)C(=O)NC(=O)N(CCN2CCOCC2)C1=O (stereo unspecified)	1
O=C(NC1CC1)c1cn(Cc2ccccc2)cc(C(=O)N2CC[C@@H]3CCCC[C@H]3C2)c1=O	-1
CCN(CC)c1ccc(/C=C2\C(=O)NC(=S)N(c3ccc(OC)cc3OC)C2=O)o1	2
CC(C)N1C(=O)/C(=C/C=C/c2ccco2)C(=O)N(Cc2ccco2)C1=O	-4
Cc1c(Cl)cccc1N1C(=O)/C(=C/c2ccc(-c3ccc(C(=O)O)cc3)o2)C(=O)NC1=S	52*
O=C1NC(=S)N(c2ccc(Br)cc2)C(=O)/C1=C/c1ccc(-c2ccccc2C(=O)O)o1	83*
CC(C)NC(=O)N1Cc2ccccc2-n2cccc2C1c1ccccc1 (stereo unspecified)	9
COc1cc(C2SCC(=O)Nc3c2c(-c2ccccc2)nn3-c2ccccc2)cc(OC)c1OC (stereo unspecified)	-1
CSc1ccccc1C(=O)C1CCCN(Cc2cccnc2)C1 (stereo unspecified)	-10
CCOc1ccc(N2C(=O)/C(=C/c3ccc(CN(CCC#N)S(C)(=O)=O)o3)C(=O)NC2=S)cc1	24
COc1ccc(C=C2C(=O)N(C)C(=O)N(C)C2=O)cc1	-8
N=C1C(Cl)C(=O)NC(=O)N1Cc1ccccc1 (stereo unspecified)	-4
Cc1nc2ccc(Cl)cc2c(=O)n1-c1ccc(N)cc1	5
CN1CC2c3ccccc3OC(c3ccc(Cl)cc3)C2([N+](=O)[O-])O1 (stereo unspecified)	3
COc1cc(CN2CCN(C(=O)Cc3ccccc3)CC2)cc(OC)c1OC	6
CC(=O)N1CCC(N2CCCC(C(=O)c3ccc(Cl)cc3)C2)CC1 (stereo unspecified)	4
CN(C)CC1CSCCC1(O)c1cccc(O)c1 (stereo unspecified)	-2
CCN(CC)c1ccc(/C=C2\C(=O)NC(=S)N(C)C2=O)o1	-2
O=C1NC(=O)C(Br)(Br)C(=O)N1Cc1ccccc1	76*
O=C(NCCCN1CCOCC1)c1ccc(-n2nnnc2C2(N3CCOCC3)CCCCC2)cc1	-10
COc1cc(C(c2c(C)[nH]n(-c3ccccc3)c2=O)c2c(C)[nH]n(-c3ccccc3)c2=O)cc(OC)c1OC	62*
